Test [1] is described as follows: NCI Yeast Anticancer Drug Screen. Data for the rad50 strain (AID 155).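 Note: 0% = growth of vehicle-only cultures of the same strain.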 Particulars: S. cerevisiae rad50 strain growth inhibition; at 50.0 µM; active compounds read high. Put shortly: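 Genetically altered yeast (DNA repair pathway); compound treatment; growth inhibition vs vehicle ctrl.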
The nature of test [2]: NCI Yeast Anticancer Drug Screen. Data for the mec2-1 strain (AID 157). The settings on record: S. cerevisiae mec2-1 strain, at 50.0 µM, active compounds read high. Put shortly: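 Compounds were applied to mec2-1 yeast cells. Their growth was then compared with that of vehicle-treated cultures to give growth inhibition.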
Test [3] in a line: NCI Yeast Anticancer Drug Screen. Data for the sgs1 mgt1 strain (AID 161).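 Note: 0% = growth of cultures given vehicle only.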 The settings on record: S. cerevisiae sgs1 mgt1 strain, at 50.0 µM, active compounds read high. Put shortly: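 Yeast cells carrying a defined DNA-repair defect were exposed to test compounds. Growth inhibition was measured relative to vehicle-treated controls.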
Test [4] is described as follows: NCI Yeast Anticancer Drug Screen. Data for the cln2 rad14 strain (AID 165).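 Note: 0% = growth equal to vehicle treated cultures.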 Particulars: S. cerevisiae cln2 rad14 strain, at 50.0 µM, active compounds read high. Put shortly:
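Strain: cln2 rad14 yeast, altered in cell cycle control and DNA damage repair. Read-out: growth inhibition vs vehicle.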

Test [5] can be described thus: NCI Yeast Anticancer Drug Screen. Data for the bub3 strain (AID 167). Particulars: S. cerevisiae bub3 mutant strain, at 50.0 µM, active compounds read high. Put shortly: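 Yeast carrying a defined mutation is treated with each compound, and growth is compared with that of vehicle-exposed cells to give inhibition.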
The nature of test [6]: NCI Yeast Anticancer Drug Screen. Data for the mlh1 rad18 strain (AID 175). The settings on record: S. cerevisiae mlh1 rad18 strain growth inhibition; at 50.0 µM; active compounds read high. The procedure, abridged:
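A repair-deficient yeast strain is exposed to test compound, and growth is scored relative to vehicle-treated controls.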

This is part of a sample that, as a whole, favours compounds with a hit. Of some 79,000 tested, about 15% had one in any assay. Values without a mark were called inactive. The source made the active and inactive calls. Cut-off read from the data, not from the text of the source: active = growth inhibition above about 70%; inactive = the rest.

For `O=c1nnc(O)c2n(O)cccc1-2`, the growth inhibition in test [1] is -24.2%; in test [2], -11.8%; in test [3], 6.55%; in test [4], -42.5%; in test [5], -1.75%; in test [6], 14%.
`Cc1ccc(Cl)cc1NC(=O)CCc1ccccc1`: the growth inhibition in test [1] was 3.7%; in test [2], 22.1%; in test [3], 23.6%; in test [4] it was -1.6%; in test [5], 4.25%; in test [6] it was 21.1%.
In the case of `C1CCSCCCCCSCCCCCSCCCCCSCC1`, the growth inhibition is 25.2% in test [1]; -7.55% in test [2]; -4.2% in test [3]; -3.15% in test [4]; 4.35% in test [5]; -8.7% in test [6].
With `O=C1c2ccccc2-c2cccc3ccc(-c4ccccc4)c1c23`, the growth inhibition in test [1] is 4.85%; in test [2] it was 1.9%; in test [3] it was -10.2%; in test [4], -2.85%; in test [5] it was -7.25%; in test [6], 12.5%.
As for `CCOC(=O)c1[nH]cc(C)c1-c1c[nH]c2ccccc12`, the growth inhibition in test [1] is 31%; in test [2] it was 27.6%; in test [3] it was 20.4%; in test [4], 19.7%; in test [5], -4.05%; in test [6], 41.2%.
For `O=C(O)c1ccccc1-c1ccccc1C(=O)Nc1ccc2c(c1)[nH]c(=O)c1ccccc12`, the growth inhibition in test [1] was -13.8%; in test [2], -3.85%; in test [3] it was -21.8%; in test [4], 46.9%; in test [5], -15.8%; in test [6], -22.3%.
`CC(C)=NNC(=O)c1ccc([N+](=O)[O-])cc1`: the growth inhibition in test [1] was 9.35%; in test [2] it was 0.95%; in test [3], 2.1%; in test [4], 5.1%; in test [5], 3.65%; in test [6], 10.4%.
Regarding `OCCCNc1ncnc2[nH]ncc12`, the growth inhibition was 7.7% in test [1]; 16.1% in test [2]; 11.6% in test [3]; 59% in test [4]; -4.9% in test [5]; 13.4% in test [6].
Consider `CCC12CC3(C(=O)OC)OC1C(O)CN1CCc4c(n3c3cc(OC)ccc43)C12` (stereo unspecified), for which the growth inhibition in test [1] was 6.9%; in test [2] it was -42.1%; in test [3], 12.2%; in test [4], 5.05%; in test [5] it was -9.35%; in test [6], 1.5%.
Turning to `O=C(CNc1ccc2c(=S)c3ccccc3[nH]c2c1)Nc1ccccc1-c1ccccc1NC(=O)CNc1ccc2c(=S)c3ccccc3[nH]c2c1`, the growth inhibition is 88.6% (active) in test [1]; 92.5% (active) in test [2]; 92.1% (active) in test [3]; 90.8% (active) in test [4]; 90.7% (active) in test [5]; 85.9% (active) in test [6].
On to `O=C(O)c1ccc2c(c1)S(=O)(=O)c1ccccc1C2=O`, for which the growth inhibition in test [1] is 14.1%; in test [2], 17.5%; in test [3], -3.8%; in test [4] it was 9.6%; in test [5] it was 23.9%; in test [6] it was 17.1%.
As for `CCC(C)(C)c1ccc(OCCOc2ccc(C(=O)O)cc2[N+](=O)[O-])cc1`, the growth inhibition in test [1] was -4.1%; in test [2] it was 12.2%; in test [3], -3.9%; in test [4], -17.6%; in test [5], -6.6%; in test [6], -20.1%.
For the compound `COc1ccccc1NC=O`, the growth inhibition is -1.5% in test [1]; -25.1% in test [2]; -3.65% in test [3]; 16.8% in test [4]; -7.4% in test [5]; 2.55% in test [6].
Turning to `Cc1cc(N(CCOS(C)(=O)=O)CCOS(C)(=O)=O)ccc1C=Nc1ccc(C(=O)O)c(O)c1`, the growth inhibition in test [1] is 82.8% (active); in test [2], 86.8% (active); in test [3], 46%; in test [4], 77.5% (active); in test [5] it was 19.2%; in test [6] it was 88% (active).
In the case of `Cc1ccc(NC(=O)c2cc(S(=O)(=O)n3cc[nH]c3=O)c(S)cc2Cl)cc1`, the growth inhibition was 14.5% in test [1]; -5.85% in test [2]; 23.9% in test [3]; 8.65% in test [4]; -4.75% in test [5]; 34% in test [6].
With `COc1cccc(/C=C\C#N)c1`, the growth inhibition in test [1] was -23.1%; in test [2], -1.3%; in test [3] it was -45%; in test [4], -7.05%; in test [5], -26.9%; in test [6] it was -22.1%.
For `N#CCCCCCCCCCC#N`, the growth inhibition in test [1] is -18.9%; in test [2], -36%; in test [3] it was -47.4%; in test [4], 25.9%; in test [5], -52.5%; in test [6], 11.4%.
Take `COC(=O)C1OCOC2C(CO)OCOC12` (stereo unspecified): the growth inhibition in test [1] is 6.8%; in test [2] it was 23.1%; in test [3], -1.5%; in test [4], -49.4%; in test [5] it was 2.8%; in test [6] it was -7.85%.
Take `CC1=CNNc2ccccc21`: the growth inhibition in test [1] was -2.6%; in test [2], 1.45%; in test [3] it was -4.6%; in test [4], 8%; in test [5] it was -14.4%; in test [6], 5.1%.
`O=C(O)COc1c2occc2cc2ccc(=O)oc12`: the growth inhibition is 7.9% in test [1]; -12.4% in test [2]; 22.7% in test [3]; 1.55% in test [4]; -3.1% in test [5]; 6% in test [6].
Consider `CNC(=O)C(C)NC(=O)C(Cc1ccccc1)NC(=O)OC(C)(C)C` (stereo unspecified), for which the growth inhibition in test [1] is -10.2%; in test [2] it was -57.7%; in test [3], -16.2%; in test [4] it was -28.8%; in test [5], -19.2%; in test [6], 1.05%.

For the origin of these results see PubChem BioAssay (NCI).
